Only some compounds are listed: those with a hit (about 1.5% of all), similar ones and a draw of the others.
PP1 counter: blocks human PP1-alpha phosphatase, a PP5 counter-screen; purified PP1alpha, OMFP fluorescence; P62136; hit rate 0.9% among 320,000; inhibition, % at 6.7 µM;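 active means inhibition above the mean inhibition of all tested compounds plus 3 SD, computed separately for each screening campaign, cut at about 15% in these data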
Target sequence (P62136 whole entry, looked up): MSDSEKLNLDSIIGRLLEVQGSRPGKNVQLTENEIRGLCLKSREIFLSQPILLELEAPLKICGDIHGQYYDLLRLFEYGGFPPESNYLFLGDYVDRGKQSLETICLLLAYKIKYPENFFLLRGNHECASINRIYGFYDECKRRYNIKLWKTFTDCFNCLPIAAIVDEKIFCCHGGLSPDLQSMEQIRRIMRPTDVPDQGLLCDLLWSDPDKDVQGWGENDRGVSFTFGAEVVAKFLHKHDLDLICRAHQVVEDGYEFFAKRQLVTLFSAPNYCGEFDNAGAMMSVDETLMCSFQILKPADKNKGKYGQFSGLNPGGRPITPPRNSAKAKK
HIF activator: HIF pathway transcriptional activation; U2OS HRE-luciferase reporter, luminescence; normalized: DMSO 0%, desferrioxamine 100%; activation, % at 7.5 µM (by protocol); hit rate 0.32% among 300,000; AID 1910;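 active means mean activation of at least 10% of the iron chelator positive control signal, with at least half of replicates also reaching 10%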
STK33 kinase inh: inhibitors of human STK33 kinase; Q9BYT3; purified STK33, MBP phosphorylation, ADP-Glo luminescence; inhibition, % at 10 µM; hit rate 0.073% among 320,000; AID 2661;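 active means inhibition at or above 25%, using the most active replicate where run in duplicate; inactive means inhibition below 25%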
PP5 inh: blocks human protein phosphatase 5 activity; purified PP5c, OMFP substrate fluorescence; inhibition, % at 6.7 µM; hit rate 0.18% among 320,000;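 active means inhibition above the campaign's mean inhibition across all tested compounds plus 3 SD, cut at about 9.5% in these data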
Dyrk1A ADPGlo: blocks rat Dyrk1A kinase activity. AID 504441. inhibition, % at 12.5 µM. Q63470. hit rate 0.43% among 310,000. ADP-Glo luminescence, NFATc1 peptide; in the data active means inhibition above about 50%
Hits are given with their value; - = inactive; . = no result given.

SMILES | PP1 counter | HIF activator | STK33 kinase inh | PP5 inh | Dyrk1A ADPGlo
CCOC(=O)c1ccc(NC(=O)C2C3CCC(C3)C2C(=O)O)cc1 (stereo not drawn) | - | - | - | - | -
CC(=O)c1cccc(NC(=O)CSC(=O)c2ccccc2)c1 | - | 30 | - | - | -
Cc1c(Cl)cccc1NC(=S)N/N=C/c1ccccc1Cl | - | 41 | - | - | .
COc1ccccc1CNC(=O)COC(=O)c1ccc(C)c(S(=O)(=O)N2CCCCC2)c1 | - | - | - | - | -
CCCNC(=O)Cn1c(=O)/c(=C\c2ccc(-c3cccc([N+](=O)[O-])c3)o2)s/c1=C\C(=O)C(C)(C)C | 16 | - | - | - | -
Oc1cccc(/C=N/NC(=S)Nc2cccnc2)c1O | - | 14 | - | - | -
O=C(O)/C=C(\Oc1ccccc1)C1(O)CCCCC1 | - | - | - | - | -
Cc1ccc2sc(N(CCCN(C)C)C(=O)c3ccc(S(=O)(=O)N4CCc5ccccc5C4)cc3)nc2c1C | 15 | - | - | - | -
O=C(COc1ccccc1)Nc1cccc(-c2nnc(-c3ccccc3)o2)c1 | - | - | - | - | -
Cc1cc(-c2ccccc2)cc(=O)[nH]1 | . | . | . | . | -
COC(=O)C1=C(C)N=C2SCCC(=O)N2C1c1ccc(C(=O)OC)cc1 (stereo not drawn) | - | - | - | - | -
CC1=NN(c2ccccc2)C(=O)/C1=C\c1c(C)[nH]n(-c2ccccc2)c1=O | - | - | - | - | -
O=C(Nc1nc2ccccc2[nH]1)c1ccc(Br)o1 | - | - | 60 | - | -
CN1CCN(c2ccc(NC(=O)c3ccc(-c4cccc([N+](=O)[O-])c4)o3)cc2)CC1 | - | - | 36 | - | -
CSc1ccc(-c2sc(Nc3ccccc3)n[n+]2-c2ccccc2)cc1 | 17 | - | - | - | -
O=C(NCc1ccccc1Cl)c1cccc(NC(=O)c2ccccc2)c1 | - | - | - | - | -
COc1ccc(N2CCN(C(=O)c3ccc4c(c3)NC(=O)C(CSCc3cccc(F)c3)N4)CC2)cc1 (stereo not drawn) | 33 | - | - | - | .
Cc1ccc([N+](=O)[O-])cc1N | - | - | . | - | -
Cc1cccc(NC2=C/C(=N/S(=O)(=O)c3cccs3)c3ccccc3C2=O)c1 | - | . | - | - | -
COc1ccc(/C=C(/CC(=O)NCc2ccc(Cl)cc2)c2nc3ccccc3s2)cc1 | 15 | - | - | - | -
CC(=O)O[C@H]1[C@@H](O)[C@H](O)[C@H](Oc2c(O)c(C)c3c4c2[C@@H](C)CC[C@@H]4[C@@H](C)C[C@H]3C=C(C)C)O[C@H]1C | . | . | - | . | -
COC(=O)c1ccc(Cn2nnc3c(=O)[nH]c(C4CCCN(S(=O)(=O)c5cccc(Cl)c5)C4)nc32)cc1 (stereo not drawn) | - | . | - | - | -
Nc1nnc(SCC(=O)NNC(=O)c2ccc(F)cc2)s1 | - | . | - | - | -
CCN(CC)S(=O)(=O)c1ccc(NC(=O)c2cnccn2)cc1 | - | - | - | - | -
O=C(Cn1nnc(-c2ccc(F)cc2)n1)Nc1cccc(S(=O)(=O)N2CCCC2)c1 | - | . | - | - | -
O=c1cc(CSc2ccc(Cl)cc2)nc(-c2ccccn2)[nH]1 | 16 | - | - | - | -
